Experimental findings from PubChem BioAssay (NCI) are described below.

About 79,000 compounds went through this panel and 15% of them were active in at least one assay; those are over-represented in the sample as a whole. Unmarked numbers belong to inactive results. The source made the active and inactive calls. No stated cut-off is given here; in the data, active means growth inhibition above about 70%; inactive means the rest.

Assay [1] in a line: NCI Yeast Anticancer Drug Screen. Data for the rad50 strain (AID 155).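 Further: 0% = growth of vehicle-only cultures of the same strain.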 The note with it: S. cerevisiae rad50 strain growth inhibition, active compounds read high. The method in brief: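 Cells are treated with compound, grown, and their growth is then scored against vehicle-only cultures of the same repair-deficient yeast strain.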
Assay [2] can be described thus: NCI Yeast Anticancer Drug Screen. Data for the mec2-1 strain (AID 157). The note with it: S. cerevisiae mec2-1 strain, active compounds read high. The method in brief: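 Vehicle-treated cultures served as reference for growth inhibition of compound-exposed mec2-1 yeast.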
Assay [3] can be described thus: NCI Yeast Anticancer Drug Screen. Data for the sgs1 mgt1 strain (AID 161).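 Further: 0% = growth of cultures given vehicle only.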 The note with it: S. cerevisiae sgs1 mgt1 strain, active compounds read high. The method in brief:
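Read-out: growth inhibition vs vehicle controls. Cells: mutant yeast strain deficient in DNA damage repair.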

The nature of assay [4]: NCI Yeast Anticancer Drug Screen. Data for the cln2 rad14 strain (AID 165).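 Further: 0% = growth equal to vehicle treated cultures.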 To be noted: S. cerevisiae cln2 rad14 strain, active compounds read high. The method in brief: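 Each compound was tested on cln2 rad14 yeast. Inhibition of growth was calculated against vehicle-exposed controls.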
Assay [5] is described as follows: NCI Yeast Anticancer Drug Screen. Data for the bub3 strain (AID 167). To be noted: S. cerevisiae bub3 mutant strain, active compounds read high. The method in brief:
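Part of a panel of yeast mutants defective in DNA damage repair or cell cycle regulation. Each strain is grown with compound, and inhibition is calculated relative to solvent-treated cultures.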

A short description of assay [6]: NCI Yeast Anticancer Drug Screen. Data for the mlh1 rad18 strain (AID 175). The note with it: S. cerevisiae mlh1 rad18 strain growth inhibition, active compounds read high. The method in brief: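 Vehicle-treated cultures served as the reference for growth inhibition in a yeast strain carrying DNA damage repair alterations exposed to each compound.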
Where [7] appears, read: at 5.0 µM (retest, dose inferred, filed as 0.5).
Where [8] appears, read: at 50.0 µM (retest, dose inferred, filed as 5.0).

With `CCCCCCCCC(=O)NCCCNCCCNC(=O)CCCCCCCC`, the growth inhibition in assay [1] (setting [7]) is -17%; in assay [1] (setting [8]) it was -17%; in assay [1] (at 50.0 µM) it was 69%; in assay [2] (setting [7]), -18%; in assay [2] (setting [8]), -18%; in assay [2] (at 50.0 µM) it was 50.2%. Besides, the growth inhibition in assay [3] (setting [7]) was -4%; in assay [3] (setting [8]) it was -4%; in assay [3] (at 50.0 µM), 66.3%; in assay [4] (setting [7]), -22%; in assay [4] (setting [8]), -22%; in assay [4] (at 50.0 µM) it was 92.2% (active). The growth inhibition in assay [5] (setting [7]) is -28%; in assay [5] (setting [8]), -28%; in assay [5] (at 50.0 µM) it was 90.8% (active); in assay [6] (setting [7]), -11%; in assay [6] (setting [8]), -11%; in assay [6] (at 50.0 µM), 89.3% (active).

With `N#CN1CCCC(O)c2sc3ccccc3c2CC1` (stereo not given), the growth inhibition was 3% in assay [1] (setting [7]); 9% in assay [1] (setting [8]); 56.4% in assay [1] (at 50.0 µM); 1% in assay [2] (setting [7]); 17% in assay [2] (setting [8]); 11.5% in assay [2] (at 50.0 µM). For the same compound, the growth inhibition in assay [3] (setting [7]) was 1%; in assay [3] (setting [8]), 3%; in assay [3] (at 50.0 µM), 38.9%; in assay [4] (setting [7]), 3%; in assay [4] (setting [8]) it was -7%; in assay [4] (at 50.0 µM), 9.85%. Moreover, the growth inhibition in assay [5] (setting [7]) is -2%; in assay [5] (setting [8]), 1%; in assay [5] (at 50.0 µM), 7.3%; in assay [6] (setting [7]), -1%; in assay [6] (setting [8]), -1%; in assay [6] (at 50.0 µM) it was -0.65%.

On to `Oc1ccc2oc3ccccc3c2c1`, for which the growth inhibition in assay [1] (setting [7]) was 9%; in assay [1] (setting [8]) it was 94% (active); in assay [1] (at 50.0 µM), 94.5% (active); in assay [2] (setting [7]) it was 0%; in assay [2] (setting [8]), 87% (active); in assay [2] (at 50.0 µM) it was 76% (active). Besides, the growth inhibition in assay [3] (setting [7]) was 0%; in assay [3] (setting [8]) it was 82% (active); in assay [3] (at 50.0 µM), 84.3% (active); in assay [4] (setting [7]), -3%; in assay [4] (setting [8]) it was 46%; in assay [4] (at 50.0 µM), 75.5% (active). For the same compound, the growth inhibition in assay [5] (setting [7]) is 0%; in assay [5] (setting [8]), 92% (active); in assay [5] (at 50.0 µM) it was 88.4% (active); in assay [6] (setting [7]), 3%; in assay [6] (setting [8]), 94% (active); in assay [6] (at 50.0 µM) it was 94.5% (active).

For the compound `Clc1c2ccccc2cc2cccnc12`, the growth inhibition in assay [1] (setting [7]) was 17%; in assay [1] (setting [8]), 90% (active); in assay [1] (at 50.0 µM), 50.2%; in assay [2] (setting [7]), 7%; in assay [2] (setting [8]), 26%; in assay [2] (at 50.0 µM) it was 54.6%. Moreover, the growth inhibition was 6% in assay [3] (setting [7]); 81% (active) in assay [3] (setting [8]); 48.8% in assay [3] (at 50.0 µM); 3% in assay [4] (setting [7]); 40% in assay [4] (setting [8]); 36% in assay [4] (at 50.0 µM). Moreover, the growth inhibition in assay [5] (setting [7]) is 3%; in assay [5] (setting [8]), 71% (active); in assay [5] (at 50.0 µM), 76% (active); in assay [6] (setting [7]) it was 17%; in assay [6] (setting [8]) it was 86% (active); in assay [6] (at 50.0 µM), 67.2%.

Consider `CCCCCSc1nc2ncnc(N)c2[nH]1`, for which the growth inhibition in assay [1] (setting [7]) is 1%; in assay [1] (setting [8]), 4%; in assay [1] (at 50.0 µM) it was 6.25%; in assay [2] (setting [7]) it was 1%; in assay [2] (setting [8]), 9%; in assay [2] (at 50.0 µM), -2.95%. The growth inhibition was -10% in assay [3] (setting [7]); -2% in assay [3] (setting [8]); 1.65% in assay [3] (at 50.0 µM); 4% in assay [4] (setting [7]); 6% in assay [4] (setting [8]); 28.9% in assay [4] (at 50.0 µM). Further, the growth inhibition in assay [5] (setting [7]) was 7%; in assay [5] (setting [8]), 16%; in assay [5] (at 50.0 µM), -5.5%; in assay [6] (setting [7]), 0%; in assay [6] (setting [8]), 8%; in assay [6] (at 50.0 µM) it was -14.5%.

On to `O=C(N/N=C/c1ccc2c(c1)OCO2)c1ccc([N+](=O)[O-])cc1`, for which the growth inhibition in assay [1] (setting [7]) is 3%; in assay [1] (setting [8]), 2%; in assay [1] (at 50.0 µM) it was 5.35%; in assay [2] (setting [7]), -14%; in assay [2] (setting [8]), -15%; in assay [2] (at 50.0 µM), 14.5%. The growth inhibition in assay [3] (setting [7]) is 8%; in assay [3] (setting [8]), 7%; in assay [3] (at 50.0 µM) it was 14.8%; in assay [4] (setting [7]) it was 4%; in assay [4] (setting [8]), 5%; in assay [4] (at 50.0 µM), 30.7%. Besides, the growth inhibition in assay [5] (setting [7]) was 0%; in assay [5] (setting [8]), 16%; in assay [5] (at 50.0 µM), 0.25%; in assay [6] (setting [7]) it was 3%; in assay [6] (setting [8]), 13%; in assay [6] (at 50.0 µM) it was 57%.

As to `CC1(C)CCC2(C(=O)O)CCC3(C)C(=CCC4C5(C)CC(O)C(O)C(C)(C(=O)O)C5CCC43C)C2C1` (stereo not given), the growth inhibition in assay [1] (setting [7]) was 99% (active); in assay [1] (setting [8]) it was 99% (active); in assay [1] (at 50.0 µM), 91.9% (active); in assay [2] (setting [7]), 99% (active); in assay [2] (setting [8]) it was 99% (active); in assay [2] (at 50.0 µM) it was 94.6% (active). Moreover, the growth inhibition in assay [3] (setting [7]) was 99% (active); in assay [3] (setting [8]), 99% (active); in assay [3] (at 50.0 µM), 93.2% (active); in assay [4] (setting [7]), 99% (active); in assay [4] (setting [8]), 99% (active); in assay [4] (at 50.0 µM), 92.5% (active). Also, the growth inhibition in assay [5] (setting [7]) is 99% (active); in assay [5] (setting [8]), 99% (active); in assay [5] (at 50.0 µM), 92.4% (active); in assay [6] (setting [7]) it was 99% (active); in assay [6] (setting [8]), 99% (active); in assay [6] (at 50.0 µM), 91.9% (active).

As to `Cc1nc(-c2ccc(N=Cc3ccc(N(CCOS(C)(=O)=O)CCOS(C)(=O)=O)cc3)cc2)cs1`, the growth inhibition in assay [1] (setting [7]) was 1%; in assay [1] (setting [8]), 46%; in assay [1] (at 50.0 µM), 46.5%; in assay [2] (setting [7]), -24%; in assay [2] (setting [8]) it was 9%; in assay [2] (at 50.0 µM), 7.75%. Besides, the growth inhibition in assay [3] (setting [7]) is -2%; in assay [3] (setting [8]), 17%; in assay [3] (at 50.0 µM), 21.1%; in assay [4] (setting [7]) it was -2%; in assay [4] (setting [8]), 33%; in assay [4] (at 50.0 µM), -45.7%. The growth inhibition was -3% in assay [5] (setting [7]); -10% in assay [5] (setting [8]); -2.55% in assay [5] (at 50.0 µM); 12% in assay [6] (setting [7]); 54% in assay [6] (setting [8]); 71.8% (active) in assay [6] (at 50.0 µM).

For `NC(=O)N/N=C(/Cc1nc2ccccc2nc1C/C(=N/NC(N)=O)c1cccc2ccccc12)c1cccc2ccccc12`, the growth inhibition in assay [1] (setting [7]) is -1%; in assay [1] (setting [8]), 9%; in assay [1] (at 50.0 µM), 0.65%; in assay [2] (setting [7]) it was -13%; in assay [2] (setting [8]), -7%; in assay [2] (at 50.0 µM), 34.4%. Also, the growth inhibition in assay [3] (setting [7]) is -1%; in assay [3] (setting [8]) it was 17%; in assay [3] (at 50.0 µM) it was 16.8%; in assay [4] (setting [7]) it was -5%; in assay [4] (setting [8]) it was 2%; in assay [4] (at 50.0 µM) it was 82.2% (active). The growth inhibition was -8% in assay [5] (setting [7]); -10% in assay [5] (setting [8]); 0.15% in assay [5] (at 50.0 µM); -6% in assay [6] (setting [7]); 6% in assay [6] (setting [8]); 8.4% in assay [6] (at 50.0 µM).

Turning to `CCCCCCOC(=O)Nc1ccc(S(=O)(=O)N2CCCCC2)cc1`, the growth inhibition in assay [1] (setting [7]) is -7%; in assay [1] (setting [8]) it was 47%; in assay [1] (at 50.0 µM), 35.5%; in assay [2] (setting [7]) it was -9%; in assay [2] (setting [8]), 56%; in assay [2] (at 50.0 µM) it was 28.1%. The growth inhibition in assay [3] (setting [7]) is 7%; in assay [3] (setting [8]), 66%; in assay [3] (at 50.0 µM), 50.5%; in assay [4] (setting [7]), -87%; in assay [4] (setting [8]), 44%; in assay [4] (at 50.0 µM), 7.35%. For the same compound, the growth inhibition was -10% in assay [5] (setting [7]); 41% in assay [5] (setting [8]); 73.8% (active) in assay [5] (at 50.0 µM); -1% in assay [6] (setting [7]); 46% in assay [6] (setting [8]); 52.5% in assay [6] (at 50.0 µM).
